Experimental data taken from ChEMBL document CHEMBL3988442, “University of Dundee, Small-Polar-MMV Screening Library” (2021).
For some of these results: Entries with a potency or affinity are not part of this list.

Key:
Design in all cases: scale not given: direction of the effect not stated beside the values
[1] = target: Protein translocase subunit SecA (Escherichia coli (strain K12)) (UniProt P10408); experiment: Assay to Identify E. coli SecA ATPase Inhibitors; format: functional; conditions: 30 µM
[2] = target: T1, Ubiquitin-activating enzyme e1, putative (Leishmania donovani (strain BPK282A1)) (UniProt E9BSI1); experiment: Leishmania donovani Ubiquitin Activating Enzyme (LdE1); format: functional; conditions: 30 µM
T1 sequence (whole entry): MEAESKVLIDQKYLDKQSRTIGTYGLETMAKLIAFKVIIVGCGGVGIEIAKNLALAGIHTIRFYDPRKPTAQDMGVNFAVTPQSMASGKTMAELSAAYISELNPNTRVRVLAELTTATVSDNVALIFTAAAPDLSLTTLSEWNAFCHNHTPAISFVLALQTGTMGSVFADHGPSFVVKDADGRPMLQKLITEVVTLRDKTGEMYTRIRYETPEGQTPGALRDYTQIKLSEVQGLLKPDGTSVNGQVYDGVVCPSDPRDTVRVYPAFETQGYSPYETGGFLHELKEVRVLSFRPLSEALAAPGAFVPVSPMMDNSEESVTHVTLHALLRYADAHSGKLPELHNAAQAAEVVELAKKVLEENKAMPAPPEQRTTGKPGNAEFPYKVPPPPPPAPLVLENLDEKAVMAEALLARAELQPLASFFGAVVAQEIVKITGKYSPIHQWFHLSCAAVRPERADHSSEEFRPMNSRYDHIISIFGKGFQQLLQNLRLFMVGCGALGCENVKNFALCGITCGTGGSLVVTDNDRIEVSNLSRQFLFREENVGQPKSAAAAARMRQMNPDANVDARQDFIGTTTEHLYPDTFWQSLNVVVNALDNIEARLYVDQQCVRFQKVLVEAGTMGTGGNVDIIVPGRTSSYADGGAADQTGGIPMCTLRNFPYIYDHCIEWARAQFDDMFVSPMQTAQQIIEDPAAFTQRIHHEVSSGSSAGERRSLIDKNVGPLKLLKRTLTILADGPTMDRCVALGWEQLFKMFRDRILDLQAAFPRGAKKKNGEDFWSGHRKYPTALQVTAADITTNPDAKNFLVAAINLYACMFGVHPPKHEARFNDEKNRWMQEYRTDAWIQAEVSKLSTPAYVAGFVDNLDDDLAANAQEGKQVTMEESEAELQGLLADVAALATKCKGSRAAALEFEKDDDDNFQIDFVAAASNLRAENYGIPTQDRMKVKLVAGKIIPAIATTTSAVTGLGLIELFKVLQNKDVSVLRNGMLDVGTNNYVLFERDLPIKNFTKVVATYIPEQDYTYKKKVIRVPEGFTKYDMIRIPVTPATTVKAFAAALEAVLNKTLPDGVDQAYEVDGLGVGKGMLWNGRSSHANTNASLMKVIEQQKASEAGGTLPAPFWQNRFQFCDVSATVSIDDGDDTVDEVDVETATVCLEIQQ

[3] = target: AMP-activated protein kinase, AMPK (Homo sapiens) (UniProt P54646+O43741+P54619+Q9UGJ0+Q9Y478+Q13131+Q9UGI9); experiment: AMP-dependent Kinase enzyme assay. An in vitro enzyme assay that detects ADP turnover that is directly proportional to AMPK activity. This uses naive AMPK that is activated during the assay with MK-8722; format: functional; conditions: 30 µM
[4] = target: Sialic acid-binding Ig-like lectin 9 (Homo sapiens) (UniProt Q9Y336); experiment: Hs-Siglec9 ALPHAscreen SOP 20170721; conditions: 10 µM
[5] = tested on: Trypanosoma cruzi; experiment: Trypanosoma cruzi phosphomannomutase and mannose-1-phosphate guanylyltransferase assay; format: functional; conditions: 10 µM
[6] = target: T2, Arginase-2, mitochondrial (Homo sapiens) (UniProt P78540); experiment: in vitro enzyme assay to detect the production of urea directly proportional to the activity of Arginase II; format: functional; conditions: 33.3 µM; also: in the data most compounds retested in dose-response had high values
T2 sequence (whole entry): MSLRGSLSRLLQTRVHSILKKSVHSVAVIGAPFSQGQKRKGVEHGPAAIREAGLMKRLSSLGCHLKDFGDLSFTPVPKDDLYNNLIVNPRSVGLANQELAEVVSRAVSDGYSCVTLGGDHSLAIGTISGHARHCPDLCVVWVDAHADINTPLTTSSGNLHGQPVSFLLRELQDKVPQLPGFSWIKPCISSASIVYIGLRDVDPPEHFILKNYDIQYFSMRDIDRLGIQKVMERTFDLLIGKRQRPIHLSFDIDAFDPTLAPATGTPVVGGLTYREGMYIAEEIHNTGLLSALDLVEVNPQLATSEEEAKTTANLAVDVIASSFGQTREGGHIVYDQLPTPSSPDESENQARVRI

[7] = target: T3, Proteasome subunit beta (Trypanosoma cruzi) (UniProt O96673); experiment: Trypanosoma cruzi proteasome chymotrypsin-like activity (TcProtChymo) assay.; also: in the data most compounds retested in dose-response had high values; format: functional; conditions: 9.37 µM
T3 sequence (whole entry): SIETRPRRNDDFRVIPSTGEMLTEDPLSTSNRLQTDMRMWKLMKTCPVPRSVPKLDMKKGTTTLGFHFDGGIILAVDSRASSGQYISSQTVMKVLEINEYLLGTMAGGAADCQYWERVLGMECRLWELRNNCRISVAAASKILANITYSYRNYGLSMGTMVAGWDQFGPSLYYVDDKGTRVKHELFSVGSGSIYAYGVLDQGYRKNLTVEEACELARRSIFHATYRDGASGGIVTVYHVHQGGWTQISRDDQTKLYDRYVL

[8] = species on record: Homo sapiens; experiment: To identify inhibition of the IFN signalling (Jak-Stat) pathway via expression of an eGFP reporter gene under the control of an IFN-stimulated response element (ISRE) containing MxA promoter.; format: functional; conditions: 30 µM
[9] = target: T4, Tyrosyl-tRNA synthetase, putative (Trypanosoma cruzi (strain CL Brener)) (UniProt Q4DSP6); experiment: Trypanosoma cruzi tyrosyl tRNA synthetase (TcYRS) _High Tyrosine SOP; format: functional; conditions: 30 µM; also: in the data most compounds retested in dose-response had high values
T4 sequence (whole entry): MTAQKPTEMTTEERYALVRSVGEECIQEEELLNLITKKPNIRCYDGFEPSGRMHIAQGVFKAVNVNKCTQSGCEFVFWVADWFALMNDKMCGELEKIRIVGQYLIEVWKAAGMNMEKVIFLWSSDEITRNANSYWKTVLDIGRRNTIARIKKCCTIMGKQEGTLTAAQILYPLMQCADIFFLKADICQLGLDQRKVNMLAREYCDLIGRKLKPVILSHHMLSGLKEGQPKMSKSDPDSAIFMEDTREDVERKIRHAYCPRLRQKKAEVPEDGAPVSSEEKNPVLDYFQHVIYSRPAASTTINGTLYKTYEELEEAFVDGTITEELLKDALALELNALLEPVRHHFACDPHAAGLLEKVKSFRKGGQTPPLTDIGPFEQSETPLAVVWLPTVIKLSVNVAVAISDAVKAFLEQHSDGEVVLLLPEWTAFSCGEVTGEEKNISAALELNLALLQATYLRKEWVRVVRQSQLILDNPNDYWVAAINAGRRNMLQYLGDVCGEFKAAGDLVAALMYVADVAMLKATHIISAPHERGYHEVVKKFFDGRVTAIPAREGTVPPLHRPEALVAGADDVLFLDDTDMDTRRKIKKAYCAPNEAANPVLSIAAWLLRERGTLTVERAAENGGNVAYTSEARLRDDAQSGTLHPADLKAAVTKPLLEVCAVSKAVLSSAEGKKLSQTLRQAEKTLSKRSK

[10] = target: T4, Tyrosyl-tRNA synthetase, putative (Trypanosoma cruzi (strain CL Brener)); experiment: Trypanosoma cruzi tyrosyl tRNA synthetase (TcYRS) SOP; format: functional; conditions: 30 µM
[11] = target: Chromo domain-containing protein 1 (Saccharomyces cerevisiae (strain ATCC 204508 / S288c) (Baker's yeast)) (UniProt P32657); experiment: ScCHD-1 Enzyme Inhibition Assay; format: functional; conditions: 30 µM; also: in the data most compounds retested in dose-response had high values
Chromo domain-containing protein 1 (Saccharomyces cerevisiae (strain ATCC 204508 / S288c) (Baker's yeast)), sequence (P32657 whole entry, the tested form may be a part): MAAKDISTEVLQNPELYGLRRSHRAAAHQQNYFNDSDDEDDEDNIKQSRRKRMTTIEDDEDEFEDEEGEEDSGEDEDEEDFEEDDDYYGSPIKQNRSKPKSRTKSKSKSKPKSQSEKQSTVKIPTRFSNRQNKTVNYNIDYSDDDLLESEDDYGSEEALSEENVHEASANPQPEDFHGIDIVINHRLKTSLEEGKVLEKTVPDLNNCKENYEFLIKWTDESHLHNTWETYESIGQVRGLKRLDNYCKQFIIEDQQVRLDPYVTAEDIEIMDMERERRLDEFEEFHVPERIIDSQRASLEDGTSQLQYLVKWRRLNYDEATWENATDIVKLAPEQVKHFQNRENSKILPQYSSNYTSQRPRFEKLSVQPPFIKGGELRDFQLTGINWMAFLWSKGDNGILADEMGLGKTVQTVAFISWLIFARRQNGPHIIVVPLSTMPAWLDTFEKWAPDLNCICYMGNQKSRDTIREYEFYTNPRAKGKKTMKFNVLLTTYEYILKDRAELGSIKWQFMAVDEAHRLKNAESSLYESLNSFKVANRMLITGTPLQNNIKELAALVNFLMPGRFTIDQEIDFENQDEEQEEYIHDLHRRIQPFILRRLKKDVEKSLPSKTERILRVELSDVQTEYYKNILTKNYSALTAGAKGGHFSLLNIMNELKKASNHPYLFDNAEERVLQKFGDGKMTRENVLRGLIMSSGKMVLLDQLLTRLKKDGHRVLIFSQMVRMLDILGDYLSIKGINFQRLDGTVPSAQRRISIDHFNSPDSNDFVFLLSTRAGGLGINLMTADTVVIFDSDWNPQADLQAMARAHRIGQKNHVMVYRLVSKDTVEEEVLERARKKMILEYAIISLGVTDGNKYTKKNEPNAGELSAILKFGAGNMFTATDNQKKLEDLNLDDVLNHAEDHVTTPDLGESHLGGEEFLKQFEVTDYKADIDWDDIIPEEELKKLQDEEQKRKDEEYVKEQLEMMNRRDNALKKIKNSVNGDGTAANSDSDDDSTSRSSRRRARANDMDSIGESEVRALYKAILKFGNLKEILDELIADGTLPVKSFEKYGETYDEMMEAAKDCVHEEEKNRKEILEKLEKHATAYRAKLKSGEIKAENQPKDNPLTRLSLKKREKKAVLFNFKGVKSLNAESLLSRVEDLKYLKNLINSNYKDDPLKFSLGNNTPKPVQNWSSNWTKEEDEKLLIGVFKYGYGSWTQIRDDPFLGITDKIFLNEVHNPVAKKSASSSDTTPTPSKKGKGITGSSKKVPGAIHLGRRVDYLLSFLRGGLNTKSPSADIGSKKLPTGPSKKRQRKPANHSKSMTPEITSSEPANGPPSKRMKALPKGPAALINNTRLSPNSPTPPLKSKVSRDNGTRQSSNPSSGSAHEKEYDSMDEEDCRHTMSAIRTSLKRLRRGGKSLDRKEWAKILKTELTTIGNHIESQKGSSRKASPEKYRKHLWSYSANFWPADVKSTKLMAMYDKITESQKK

Sialic acid-binding Ig-like lectin 9 (Homo sapiens), sequence (Q9Y336 whole entry): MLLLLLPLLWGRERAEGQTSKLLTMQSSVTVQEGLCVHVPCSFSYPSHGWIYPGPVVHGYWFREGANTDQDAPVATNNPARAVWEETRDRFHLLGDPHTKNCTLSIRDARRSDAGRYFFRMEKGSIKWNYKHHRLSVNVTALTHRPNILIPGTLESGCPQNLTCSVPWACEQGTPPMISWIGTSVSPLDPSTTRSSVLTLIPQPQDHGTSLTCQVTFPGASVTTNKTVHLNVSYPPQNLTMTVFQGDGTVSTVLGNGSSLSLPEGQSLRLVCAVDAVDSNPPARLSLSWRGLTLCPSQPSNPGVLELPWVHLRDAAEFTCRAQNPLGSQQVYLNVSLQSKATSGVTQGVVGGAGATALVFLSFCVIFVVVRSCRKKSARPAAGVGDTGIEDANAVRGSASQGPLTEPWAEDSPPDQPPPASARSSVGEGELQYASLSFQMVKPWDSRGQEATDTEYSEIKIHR
Protein translocase subunit SecA (Escherichia coli (strain K12)), sequence (P10408 whole entry): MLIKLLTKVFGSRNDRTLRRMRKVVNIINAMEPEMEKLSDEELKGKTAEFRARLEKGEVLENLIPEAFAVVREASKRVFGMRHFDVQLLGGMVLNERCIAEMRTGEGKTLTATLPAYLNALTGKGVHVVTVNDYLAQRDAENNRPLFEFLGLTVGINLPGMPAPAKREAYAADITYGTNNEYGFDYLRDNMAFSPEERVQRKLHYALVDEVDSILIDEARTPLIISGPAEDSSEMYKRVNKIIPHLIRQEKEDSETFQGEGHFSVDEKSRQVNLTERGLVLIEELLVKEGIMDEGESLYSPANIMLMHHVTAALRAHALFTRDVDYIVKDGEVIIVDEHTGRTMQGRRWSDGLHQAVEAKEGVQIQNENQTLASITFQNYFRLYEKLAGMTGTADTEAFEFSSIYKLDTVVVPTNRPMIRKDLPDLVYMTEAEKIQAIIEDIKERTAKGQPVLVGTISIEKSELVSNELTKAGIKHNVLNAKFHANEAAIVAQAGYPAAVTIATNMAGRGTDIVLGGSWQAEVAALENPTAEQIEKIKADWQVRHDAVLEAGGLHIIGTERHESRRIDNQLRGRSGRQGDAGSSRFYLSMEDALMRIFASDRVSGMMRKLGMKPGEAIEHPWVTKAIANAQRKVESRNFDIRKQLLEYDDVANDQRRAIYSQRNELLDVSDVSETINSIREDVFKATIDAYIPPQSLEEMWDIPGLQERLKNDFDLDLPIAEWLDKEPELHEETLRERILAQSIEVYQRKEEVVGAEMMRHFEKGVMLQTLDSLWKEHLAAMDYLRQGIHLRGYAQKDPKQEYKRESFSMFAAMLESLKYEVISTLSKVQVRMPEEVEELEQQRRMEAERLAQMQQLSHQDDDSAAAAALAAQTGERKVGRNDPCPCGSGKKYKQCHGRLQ

With `Cc1cnn(C2CCCN(C(=O)c3ccn(C)c(=O)c3)C2)c1` (stereo unspecified) the Percent Effect [1] was -0.722%, the Percent Effect [2] was 7.79% and the Percent Effect [3] was -5.73%. The Percent Effect [4] was -4%, the Percent Effect [5] was 1.08% and the Percent Effect [6] was 5.68%. For the same molecule, the Percent Effect [7] was -3.15%, the Percent Effect [8] was 20.6% and the Percent Effect [9] was 3.81%. For the same molecule, the Percent Effect [10] was 11.8% and the Percent Effect [11] was -14.6%.

Molecule `CC(Cn1cncn1)NCc1nncn1C1CCCCC1` (stereo unspecified) has a Percent Effect [1] of -0.337%, a Percent Effect [2] of 6.94% and a Percent Effect [3] of -10.2%. For the same molecule, the Percent Effect [4] was 13.3%, the Percent Effect [5] was 0.0972% and the Percent Effect [6] was 12.4%. For the same molecule, the Percent Effect [7] was 14.4%, the Percent Effect [8] was -15.2% and the Percent Effect [9] was 8.42%. The Percent Effect [10] was 15.4% and the Percent Effect [11] was -5.04%.

`Cc1ccn(-c2ccccc2NCc2cccnc2C)n1` gave a Percent Effect [1] of -0.328%, a Percent Effect [2] of 0% and a Percent Effect [3] of 2.86%. It also gave a Percent Effect [4] of -2.06%, a Percent Effect [5] of -0.196% and a Percent Effect [6] of 0%. The Percent Effect [7] was 3.02%, the Percent Effect [8] was 17.4% and the Percent Effect [9] was -1.07%. It also gave a Percent Effect [10] of -2.5% and a Percent Effect [11] of -0.646%.

For `CC(C)c1nnc2n1CC(CNCc1ccncc1)CC2` (stereo unspecified), the Percent Effect [1] was -1.84%, the Percent Effect [2] was 4.17% and the Percent Effect [3] was -5.62%. The Percent Effect [4] was -8.26%, the Percent Effect [5] was -3.21% and the Percent Effect [6] was 2.21%. The Percent Effect [7] was 17%, the Percent Effect [8] was -9.1% and the Percent Effect [9] was 3.16%. It also gave a Percent Effect [10] of -2.56% and a Percent Effect [11] of -2.53%.

For `CN1CCOC(CNCc2nc(-c3ccccc3)cs2)C1` (stereo unspecified), the Percent Effect [1] was -3.28%, the Percent Effect [2] was -12.7% and the Percent Effect [3] was -8.45%. The Percent Effect [4] was 1.64%, the Percent Effect [5] was 5.95% and the Percent Effect [6] was -1.9%. The Percent Effect [7] was 1.39%, the Percent Effect [8] was -25.8% and the Percent Effect [9] was 1.48%. The Percent Effect [10] was 1.27% and the Percent Effect [11] was 4.02%.

`c1cnnc(N2CCCC2CNc2nc3ccccc3o2)c1` (stereo unspecified) showed a Percent Effect [1] of -5.3%, a Percent Effect [2] of 11.4% and a Percent Effect [3] of 3.62%. The Percent Effect [4] was 9.59%, the Percent Effect [5] was 1.33% and the Percent Effect [6] was 4.95%. The Percent Effect [7] was 11.5%, the Percent Effect [8] was 11.9% and the Percent Effect [9] was 0%. The Percent Effect [10] was 20.2% and the Percent Effect [11] was -16%.

Work on `CC(C)N1CCC(Cc2cc(-c3cccc(C(=O)O)c3)ncn2)C1` (stereo unspecified) yielded a Percent Effect [1] of 1.6%, a Percent Effect [2] of -9.46% and a Percent Effect [3] of 7.52%. For the same molecule, the Percent Effect [4] was 4.36%, the Percent Effect [5] was -1.78% and the Percent Effect [6] was -0.232%. It also gave a Percent Effect [7] of 2.5%, a Percent Effect [8] of 0.46% and a Percent Effect [9] of 2.15%. For the same molecule, the Percent Effect [10] was 1.3% and the Percent Effect [11] was 20.8%.

With `O=C(CC1CC1)NCc1cn2c(n1)CN(C(=O)c1cccnc1)CC2` the Percent Effect [1] was -2.41%, the Percent Effect [2] was 8% and the Percent Effect [3] was 8.62%. The Percent Effect [4] was 2.88%, the Percent Effect [5] was -7.28% and the Percent Effect [6] was 1.17%. It also gave a Percent Effect [7] of 2.73%, a Percent Effect [8] of 9.61% and a Percent Effect [9] of 0%. It also gave a Percent Effect [10] of 8.97% and a Percent Effect [11] of 3.52%.

In the case of `COCC1c2nnn(CC3CC3)c2CCN1C(=O)c1cccc(F)c1` (stereo unspecified), the Percent Effect [1] is reported as -5.76%, the Percent Effect [2] is reported as 0% and the Percent Effect [3] is reported as -4.62%. For the same molecule, the Percent Effect [4] was 0.968%, the Percent Effect [5] was -4.59% and the Percent Effect [6] was -0.248%. The Percent Effect [7] was 3%, the Percent Effect [8] was 10% and the Percent Effect [9] was 5.38%. It also gave a Percent Effect [10] of 6.17% and a Percent Effect [11] of 1.63%.

For `CNc1cncc(C2CCCN(S(C)(=O)=O)C2)n1` (stereo unspecified), the Percent Effect [1] was -1.57%, the Percent Effect [2] was -1.35% and the Percent Effect [3] was 13.3%. The Percent Effect [4] was 2.54%, the Percent Effect [5] was -6.92% and the Percent Effect [6] was 3.48%. It also gave a Percent Effect [7] of 17%, a Percent Effect [8] of 23.6% and a Percent Effect [9] of 1.07%. It also gave a Percent Effect [10] of 6.49% and a Percent Effect [11] of -15.8%.

Work on `CCc1nc2n(n1)CC(NCc1ncc(-c3ccccc3)o1)CC2` (stereo unspecified) yielded a Percent Effect [1] of -1.59%, a Percent Effect [2] of -2.63% and a Percent Effect [3] of 0.215%. It also gave a Percent Effect [4] of 5.65%, a Percent Effect [5] of 1.21% and a Percent Effect [6] of 1.8%. It also gave a Percent Effect [7] of 4.65%, a Percent Effect [8] of -5.2% and a Percent Effect [9] of 3.45%. It also gave a Percent Effect [10] of -23.5% and a Percent Effect [11] of -5.56%.
